Records with an inconclusive call do not appear. Active and inactive are the calls of the source. Unless noted, calls come from the whole dose curve; as a rule, active = well fitted curve in the direction sought with a large enough effect in the repeat runs; inconclusive = weak or mixed curves; inactive = no such curve, though single readings can be large; an effect the other way counts as inactive or inconclusive.
How the values were obtained:
[1] = biological target: Peroxisome proliferator-activated receptor delta (Homo sapiens) (UniProt Q03181); assay: qHTS assay to identify small molecule agonists of the peroxisome proliferator-activated receptor delta (PPARd) signaling pathway (AID 743212; calls by dose curve;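 note: HEK293H cells with PPARd UAS beta-lactamase reporter GeneBLAzer system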)
Peroxisome proliferator-activated receptor delta (Homo sapiens), sequence (Q03181 whole entry, looked up): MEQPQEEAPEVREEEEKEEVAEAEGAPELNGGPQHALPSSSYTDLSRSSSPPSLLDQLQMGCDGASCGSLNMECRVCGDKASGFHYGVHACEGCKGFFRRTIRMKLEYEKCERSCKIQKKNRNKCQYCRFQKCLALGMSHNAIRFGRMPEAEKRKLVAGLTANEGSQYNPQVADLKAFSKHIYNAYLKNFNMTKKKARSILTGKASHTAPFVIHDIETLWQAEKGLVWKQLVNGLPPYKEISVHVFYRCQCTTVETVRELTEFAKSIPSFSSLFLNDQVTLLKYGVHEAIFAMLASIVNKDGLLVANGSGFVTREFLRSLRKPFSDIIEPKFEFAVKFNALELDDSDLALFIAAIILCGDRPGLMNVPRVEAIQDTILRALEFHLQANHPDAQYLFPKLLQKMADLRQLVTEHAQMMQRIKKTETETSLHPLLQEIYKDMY
In short: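 Beta-lactamase reporter read by fluorescence (LiveBLAzer B/G FRET, 2 h, room temperature). Test agents, in DMSO, incubated at 37 C with PPARd-bla HEK293H cells.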

[2] = qHTS assay to identify small molecule antagonists of the peroxisome proliferator-activated receptor delta (PPARd) signaling pathway - cell viability counter screen (AID 743213); note: nearly all actives have a fitted effect of over 50% in size
In short: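 HEK293H cells with the PPARd UAS-bla reporter, co-treated 17 h at 37 C with compounds and L165041 (300 nM final), were lysed with CellTiter-Glo. Luminescence indicated viable cell content.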

[3] = biological target: Peroxisome proliferator-activated receptor delta (Homo sapiens) (UniProt Q03181); assay: qHTS assay to identify small molecule antagonists of the peroxisome proliferator-activated receptor delta (PPARd) signaling pathway (AID 743215; active = well fitted inhibition curve with a large enough effect in the signal ratio in the repeat runs, not every such curve was filed as active; the % refers to the signal ratio;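 note: cells stimulated with agonist L165041 at 300 nM final during compound exposure; series mostly up to about 62 µM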)
In short: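 Agonist L165041 (300 nM final) added with compound to PPARd-bla HEK293H UAS-bla reporter cells; 17 h incubation at 37 C. Read-out: LiveBLAzer FRET substrate, 2 h at room temperature, fluorescence intensity.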

[4] = qHTS assay to identify small molecule agonists of the farnesoid-X-receptor (FXR) signaling pathway - cell viability counter screen (AID 743218); note: nearly all actives have a fitted effect of over 45% in size
In short: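 Viability counter screen in the same wells: CellTiter-Glo luminescence, 30 min room-temperature incubation, measured after the beta-lactamase read. Cells were GeneBLAzer FXR-UAS-bla HEK 293T, compound-treated 16 h at 37C.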

[5] = biological target: Vitamin D3 receptor (Homo sapiens) (UniProt P11473); assay: qHTS assay to identify small molecule agonists of the vitamin D receptor (VDR) signaling pathway (AID 743222; calls by dose curve)
Vitamin D3 receptor (Homo sapiens), sequence (P11473 whole entry, looked up): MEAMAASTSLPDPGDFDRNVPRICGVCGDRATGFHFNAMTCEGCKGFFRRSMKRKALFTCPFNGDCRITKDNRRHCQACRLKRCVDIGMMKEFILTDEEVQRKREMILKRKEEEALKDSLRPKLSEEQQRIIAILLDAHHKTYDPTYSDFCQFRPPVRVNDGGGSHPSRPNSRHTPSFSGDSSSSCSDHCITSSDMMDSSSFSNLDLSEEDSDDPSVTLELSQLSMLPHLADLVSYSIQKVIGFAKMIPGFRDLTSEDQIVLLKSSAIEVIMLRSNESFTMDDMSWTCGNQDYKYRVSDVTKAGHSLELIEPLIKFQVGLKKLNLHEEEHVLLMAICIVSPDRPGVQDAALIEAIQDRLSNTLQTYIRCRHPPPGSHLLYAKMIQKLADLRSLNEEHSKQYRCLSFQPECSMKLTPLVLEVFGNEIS
In short: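 Agonist mode, beta-lactamase reporter: fluorescence from LiveBLAzer B/G FRET substrate (2 h, room temperature) read after 16 h compound treatment at 37 C of VDR-bla cells, which were pre-incubated 4 h after seeding.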

[6] = biological target: Vitamin D3 receptor (Homo sapiens) (UniProt P11473); assay: qHTS assay to identify small molecule antagonists of the vitamin D receptor (VDR) signaling pathway (AID 743223; active = well fitted inhibition curve with a large enough effect in the signal ratio in the repeat runs, not every such curve was filed as active; the % refers to the signal ratio)
In short: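 VDR-bla cells were plated, incubated 4 h at 37C, then given compound and 1alpha,25-dihydroxyvitamin D3 (3 nM final). After 16 h at 37C, LiveBLAzer B/G FRET substrate was added for 2 h at room temperature and fluorescence read.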

[7] = biological target: Bile acid receptor (Homo sapiens) (UniProt Q96RI1); assay: qHTS assay to identify small molecule antagonists of the farnesoid-X-receptor (FXR) signaling pathway (AID 743217; active = well fitted inhibition curve with a large enough effect in the signal ratio in the repeat runs, not every such curve was filed as active; the % refers to the signal ratio)
Bile acid receptor (Homo sapiens), sequence (Q96RI1 whole entry, looked up): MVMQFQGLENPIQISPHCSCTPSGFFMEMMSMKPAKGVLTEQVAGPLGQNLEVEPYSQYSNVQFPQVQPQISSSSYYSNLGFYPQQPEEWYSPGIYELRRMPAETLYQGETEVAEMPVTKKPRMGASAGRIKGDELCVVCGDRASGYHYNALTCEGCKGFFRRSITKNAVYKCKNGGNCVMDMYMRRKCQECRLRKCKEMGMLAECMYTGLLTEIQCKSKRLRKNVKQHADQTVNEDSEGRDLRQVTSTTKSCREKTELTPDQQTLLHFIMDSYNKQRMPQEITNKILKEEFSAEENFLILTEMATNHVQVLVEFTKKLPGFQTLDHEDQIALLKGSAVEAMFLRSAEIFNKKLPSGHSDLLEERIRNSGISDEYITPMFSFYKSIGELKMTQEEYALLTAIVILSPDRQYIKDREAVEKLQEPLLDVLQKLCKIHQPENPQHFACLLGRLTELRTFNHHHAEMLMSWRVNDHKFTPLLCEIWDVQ
In short: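 Antagonist mode: chenodeoxycholic acid at 50 uM final stimulates a UAS-driven beta-lactamase reporter in HEK 293T FXR-bla cells during 16 h, 37C compound exposure. Read-out is FRET substrate fluorescence after 2 h at room temperature.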

[8] = biological target: Bile acid receptor (Homo sapiens) (UniProt Q96RI1); assay: qHTS assay to identify small molecule agonists of the farnesoid-X-receptor (FXR) signaling pathway (AID 743220; active = well fitted activation curve with a large enough effect in the signal ratio in the repeat runs, not every such curve was filed as active; the % refers to the signal ratio)
In short: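 FXR-UAS-bla HEK 293T cells carrying a UAS-driven beta-lactamase reporter were plated for 5 h at 37C/5% CO2, then exposed to DMSO-dissolved Tox21 10K compounds for 16 h at 37C. A LiveBLAzer B/G FRET substrate was loaded for 2 h at room temperature before fluorescence reading.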

[9] = qHTS assay to identify small molecule antagonists of the farnesoid-X-receptor (FXR) signaling pathway - cell viability counter screen (AID 743221; active = well fitted cell-killing curve with a large enough effect in the repeat runs, not every such curve was filed as active; note: nearly all actives have a fitted effect of over 50% in size)
In short: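 FXR-UAS-bla HEK 293T cells were treated with test compounds plus chenodeoxycholic acid (50 uM final) for 16 h at 37 C. Cell viability in the same wells was then read as CellTiter-Glo luminescence after 30 min at room temperature.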

Measured: Potency

CCCCN(CCCC)SN(C)C(=O)Oc1cccc2c1OC(C)(C)C2
not listed: [7] | [8] | [9]
inactive: all other assays above

c1ccc(-c2ccccc2)cc1
not listed: [5] | [6]
inactive: all other assays above

C#CC(C)(C)NC(=O)c1cc(Cl)cc(Cl)c1
not listed: [7] | [8]
inactive: all other assays above

[N-]=[N+]=[N-]
not listed: [7] | [8]
inactive: all other assays above

CC1C=[C-]C=C1.[C-]#[O+].[C-]#[O+].[C-]#[O+].[Mn]
not listed: [4] | [9]
inactive: all other assays above

CCC[CH2][Sn]([Cl])([Cl])[Cl]
not listed: [5] | [6]
inactive: all other assays above

CCOP(OCC)OCC
inactive: [2] | [7] | [4] | [8] | [9]

CCCCCCCCCCCC#N
inactive: all assays above

COCCl
not listed: [9]
inactive: all other assays above

Nc1ccc(Oc2ccc(N)cc2)cc1
inactive: [1] | [2] | [3] | [4] | [9]

Cc1cccc([N+](=O)[O-])c1
not listed: [3] | [9]
inactive: all other assays above

Cc1ccc(N)cc1N
inactive: all assays above

NCC(O)c1ccc(O)cc1 (stereo not drawn)
inactive: [2] | [4] | [9] | [5] | [6]

c1ccc2c(c1)oc1ccccc12
not listed: [7] | [8]
inactive: all other assays above

Cc1ccc(N)cc1Cl
inactive: [2] | [4] | [5] | [6]

O=NN1CCCC1
not listed: [4] | [9]
inactive: all other assays above

CC(C)OC(=O)Nc1ccccc1
inactive: [2] | [4] | [9] | [5] | [6]

CC(C)=C[C@@H]1[C@@H](C(=O)OCc2coc(Cc3ccccc3)c2)C1(C)C
not listed: [7] | [9]
inactive: all other assays above

COC(=O)c1ccccc1C(=O)OC
not listed: [1] | [3] | [4]
inactive: all other assays above

Clc1ccc(Cl)cc1
not listed: [7] | [8]
inactive: all other assays above

Nc1ccc(Br)cc1
not listed: [5] | [6]
inactive: all other assays above

Cn1cc(-c2ccccc2)c(=O)c(-c2cccc(C(F)(F)F)c2)c1
inactive: [1] | [2] | [3] | [4]

CON(C)C(=O)Nc1ccc(Cl)c(Cl)c1
not listed: [2] | [7] | [8]
inactive: all other assays above

Cc1ccccc1O
not listed: [7] | [8] | [9]
inactive: all other assays above

C1CN2CCN1CC2
inactive: [2] | [4] | [9] | [5] | [6]

CN(C)N=O
not listed: [1] | [3]
inactive: all other assays above

Cc1cc(Cl)ccc1O
inactive: all assays above

CN(C)CCO
not listed: [7] | [8] | [9]
inactive: all other assays above

O=c1[nH]c(=O)[nH]c(=O)[nH]1
not listed: [7] | [8]
inactive: all other assays above

CC(C)C1(C)N=C(c2nc3ccccc3cc2C(=O)O)NC1=O (stereo not drawn)
inactive: all assays above
